Source: PubChem BioAssay
The list is not random: actives were taken first. Their share in the collection is about 10%.
BAZ2B block: qHTS Assay for Inhibitors of BAZ2B. 360,000 compounds, 4.4% hits. Bromodomain adjacent to zinc finger domain protein 2B (Homo sapiens), Q9UIF8. AlphaScreen BAZ2B-H3K14Ac peptide displacement. Potency, µM (titrated, usually from 114 µM), without a hit: at the highest dose activity change, negative = inhibition, hits mostly inhibitors; note: % is set by controls: 0 for no effect and ±100 for the full control effect; nearly all actives have a fitted effect of over 60% in size
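BAZ2B 50 nM plus b-H3(5-23)K14Ac 50 nM, PBS pH 7.4/0.01% Tween-20, 30 min RT; compound added (max 110 uM), 30 min RT; streptavidin donor/Ni-chelate acceptor beads 10 ug/mL final, 20 min dark; AlphaScreen read.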
HP1b binding inh: HTS for Inhibitors of HP1-beta Chromodomain Interactions with Methylated Histone Tails; Chromobox protein homolog 1 (Homo sapiens), P83916; AlphaScreen HP1-beta / biotin-H3K9me3 peptide binding; Potency, µM (top dose mostly 114 µM), inactives show top-dose activity change, negative = inhibition, most hits filed as inhibitors; 390,000 compounds, 0.56% hits; note: nearly all actives have a fitted effect of over 70% in size
Target sequence (P83916 whole entry, looked up): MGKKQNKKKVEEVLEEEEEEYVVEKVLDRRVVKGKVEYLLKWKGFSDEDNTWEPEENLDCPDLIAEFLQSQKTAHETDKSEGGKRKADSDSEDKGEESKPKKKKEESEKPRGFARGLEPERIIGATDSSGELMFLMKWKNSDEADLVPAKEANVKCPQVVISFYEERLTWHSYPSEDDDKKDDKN
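AlphaScreen: HP1-beta (50 nM) preformed 30 min with biotin-H3(1-18)K9me3 peptide (50 nM) in PBS pH 7.4, 0.01% Tween-20. Compound added for 30 min at RT, then streptavidin donor/nickel chelate acceptor beads (10 ug/mL) for 30 min.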
JMJD2A Tudor inh: qHTS Assay for Inhibitors of JMJD2A-Tudor Domain; Lysine-specific demethylase 4A (Homo sapiens), O75164; AlphaScreen JMJD2A-Tudor / H3K4me3 peptide binding; Potency, µM (doses to about 114 µM), without a hit: top-dose activity change, negative = inhibition, most hits filed as inhibitors; 390,000 compounds, 4.4% hits; AID 504339, 2011; note: % is set by controls: 0 for no effect and ±100 for the full control effect; nearly all actives have a fitted effect of over 50% in size
G9a block: qHTS Assay for Inhibitors of Histone Lysine Methyltransferase G9a; Histone-lysine N-methyltransferase EHMT2 (Homo sapiens), Q96KQ7; G9a H3K9 monomethylation, AlphaScreen, 2 h; Potency, µM (titrated, usually from 102 µM), for the others: at the highest dose activity, negative = inhibition, usual class: inhibitors; 350,000 compounds, 8.8% hits; AID 504332, 2011; note: % is set by controls: 0 for no effect and ±100 for the full control effect; nearly all actives have a fitted effect of over 75% in size
Target sequence (Q96KQ7 913-1193 limits assumed): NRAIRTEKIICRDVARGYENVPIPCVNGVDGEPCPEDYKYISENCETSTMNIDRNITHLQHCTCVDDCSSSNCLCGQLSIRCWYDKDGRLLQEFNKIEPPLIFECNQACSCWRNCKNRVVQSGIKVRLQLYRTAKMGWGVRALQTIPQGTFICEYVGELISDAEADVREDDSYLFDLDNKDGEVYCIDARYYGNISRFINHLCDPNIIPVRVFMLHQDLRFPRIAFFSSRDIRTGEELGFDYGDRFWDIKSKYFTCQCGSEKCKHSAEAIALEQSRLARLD
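AlphaScreen detection with an anti-monomethyl H3K9 antibody quantified product after a 2 h room-temperature reaction containing 500 nM biotinylated H3K9 peptide, 20 µM SAM and 20 nM enzyme, which had been preincubated 15 min with compound.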
GLS inhibitor: qHTS for Inhibitors of Glutaminase (GLS); Glutaminase kidney isoform, mitochondrial (Homo sapiens), O94925; GLS enzymatic activity, qHTS titration; Potency, µM (series often up to 45.5 µM), inactives show top-dose activity change, negative = inhibition, hits mostly inhibitors; 410,000 compounds, 0.21% hits; AID 624170, 2012; note: % is set by controls: 0 for no effect and ±100 for the full control effect
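Enzyme dispensed in phosphate buffer (45 mM, pH 8.2, 0.02% Tween-20), compounds pinned in, then 1 mM L-glutamine solution and the glutamate oxidase–HRP–Amplex Red mix added; fluorescence read immediately and again after 30 min at room temperature.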
Active calls of the source: *; ? = inconclusive; . = no result shown; [ ] = remark or other dose. Calls come from the whole dose curve; as a rule, active = well fitted curve in the direction sought with a large enough effect; inconclusive = small, poorly fitted or top-dose-only effect, or another doubt; inactive = no such curve, though single readings can be large; an effect the other way counts as inactive or inconclusive. Potency is the fitted concentration of half-maximal effect.

SMILES	BAZ2B block	HP1b binding inh	JMJD2A Tudor inh	G9a block	GLS inhibitor
Cc1ccc2cc(CCNC(=O)c3ccco3)c(=O)[nH]c2c1C	9%	48%	-11%	79µM*	-6%
COCCOC(=O)c1c(C)n(C)c2ccc(OC(=O)c3c(OC)cccc3OC)cc12	-27%	-21%	-19%	8.9µM*	-30%
CCOC(=O)N1CCN(C(=O)COC(=O)c2cc(C)ccc2C)CC1	.	13%[57 µM]	-4%	.	3%
CC(=O)Nc1ccc(S(=O)(=O)Nc2cc(S(=O)(=O)N3CCCCC3)ccc2O)cc1	-3%	7%	?	28µM*	21%
CCCCCC1Nc2cc(C(F)(F)F)c(S(N)(=O)=O)cc2S(=O)(=O)N1 (stereo not given)	.	.	.	.	1%
CCOc1ccc(/C=C/C(=O)Nc2ccc(N3CCOCC3)cc2)cc1	-3%	-9%	25µM*	.	?
CCOC(=O)C1CCN(CC(=O)Nc2cc(S(=O)(=O)N3CCCCC3)ccc2Cl)CC1	-6%	20%	-12%	1%	13%
Cc1ccccc1CNC(=O)c1ccc2[nH]c(C)c(C)c2c1	40µM*	-16%	50µM*	?	6%
COc1ccc(-c2ccc3c(N)c(C(=O)c4cccc(OC)c4)sc3n2)cc1	-18%	69%	-9%	50µM*	3%
CCN(CC)c1ccc(C(=O)OCC(=O)NCC2CCCO2)cc1 (stereo not given)	6%	22%	13%	9%[59 µM]	.
CCc1ccc(NCc2cc3cc(OC)c(OC)cc3n(CC(=O)Nc3cc(C)ccc3C)c2=O)cc1	-22%	16%	-15%	-1%[59 µM]	11µM*
CCN(CC)c1ccc(CN(C(=O)c2cccs2)C2CCS(=O)(=O)C2)cc1 (stereo not given)	?	5%	?	40µM*	17%
COc1cc(NCc2ccccc2O)c2ncccc2c1	?	19%	-29%	27%	-5%
Nc1ccc(C(CC(=O)O)n2cccc2)cc1 (stereo not given)	79µM*	?	?	?	2%
Cn1nc(C2CC2)cc1NC(=O)C1(C)CCN1C(=O)Cc1ccc(-c2ccccc2)cc1 (stereo not given)	.	.	.	.	0%
COC(=O)CCNC(=O)CCc1ccc(S(=O)(=O)N2CCCCCC2)cc1	11%	27%	-3%	-11%[2.33 µM]	-3%
Cn1c(=O)[nH]c(=O)c2[nH]c(CN3CCN(C(=O)c4ccco4)CC3)nc21	-22%	12%	3.2µM*	?	6%
N#CCCN(C(=O)COC(=O)c1ccc(Cl)nc1)c1ccc2c(c1)OCCO2	.	.	.	.	-6%
O=[N+]([O-])c1cc(S(=O)(=O)C(F)(F)F)ccc1Sc1nc2ccccc2s1	7.9µM*	?	35µM*	-6%[0.501 µM]	3%
O=Cc1ccc(OC(=O)C2CC(=O)N(c3ccc(F)cc3)C2)cc1 (stereo not given)	4%	39%	-7%	50µM*	-2%
Cc1c(Cl)cnc(NC(=O)COC(=O)c2ccc([N+](=O)[O-])s2)c1Cl	45µM*	-19%	50µM*	25µM*	-4%
CCOC(=O)c1c(C)n(-c2ccccc2)c2ccc(OC(=O)c3ccc(OCC)c(OCC)c3)cc12	-12%	70%	-33%	-14%[59 µM]	15%
Cc1ccccc1C(=O)NCC(c1ccc(N(C)C)cc1)N1CCCC1 (stereo not given)	?	-19%	?	-35%[59 µM]	23%
O=C1CS(=O)(=O)C2(C(=O)N(Cc3cccc(F)c3)c3ccccc32)N1c1ccccc1 (stereo not given)	-4%[57.1 µM]	13%	-20%	?	5%
CCOC(=O)CN1C(=O)S/C(=C/C=C/c2ccc(N(C)C)cc2)C1=O	10µM*	13µM*	16µM*	10µM*	7%
C[C@H](NCCC(c1ccccc1)c1ccccc1)c1ccccc1	.	.	.	0%[21.5 µM]	.
Cn1c(CCNC(=O)c2ccco2)nc2cc(NC(=O)c3ccco3)ccc21	-7%	43%	3%	14µM*	4%
CCC(C)[C@H]1CNC(=S)N1CCC12CC3CC(CC(C3)C1)C2 (stereo not given in full)	1%	27%	-26%	-2%[12.7 µM]	0%
CC(NC(=O)C(=O)N1CCCCC1)C(c1cccs1)N1CCN(c2ccccc2)CC1 (stereo not given)	-37%	23%	-29%	?	27%
